HPGD inh: HPGD (human) dehydrogenase inhibition. 150,000 tested, 4.3% active. P15428. AID 894. Potency, µM, for inactives: at the highest dose activity change, negative = inhibition, hits mostly inhibitors. purified HPGD, NADH fluorescence kinetic, PGE2 substrate; also: potency is read from the fitted curve at half-maximal effect
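NADH formation kinetics: reaction with 30 uM PGE2 and 1 mM NAD+ (final), 20 nM enzyme, Tris-HCl pH 8 with Tween 20, after 15 min compound preincubation at room temperature. Fluorescence change, last versus first of five reads.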
Lamin A splicing: LMNA splicing modulation; HeLa LMNA splicing GFP/RFP minigene ratio, 48 h; Potency, µM (titrated, usually from 46.1 µM), for inactives: at the highest dose ratio change, negative = inhibition, actives largely listed as inhibitors; 200,000 tested, 0.01% active; active = well fitted inhibition curve with a large enough effect in the signal ratio, with a control signal flat, not every such curve was filed as active; inconclusive = small, poorly fitted or top-dose-only effect, or effect the other way, or a change in a side signal; the % refers to the signal ratio; also: potency is read from the fitted curve at half-maximal effect
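S3 HeLa cells stably expressing lamin A-EGFP splicing minigene plus DsRed2, 600 cells/well, 48 h compound exposure at 37C. Laser-scanning cytometry; analysed as GFP (500-530 nm)/RFP (575-640 nm) total intensity ratio; 0.5% DMSO vehicle.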
ALDH1A1 block: ALDH1A1 (human) enzyme inhibition | P00352 | Purified ALDH1A1, NADH fluorescence, propionaldehyde substrate | Potency, µM (highest dose often 75.3 µM), for the others: top-dose activity, negative = inhibition, usual class: inhibitors | 220,000 tested, 7.3% active | AID 1030;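 also: potency is read from the fitted curve at half-maximal effect; plate controls were no enzyme wells and a reference inhibitor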
Target sequence (P00352 whole entry, looked up): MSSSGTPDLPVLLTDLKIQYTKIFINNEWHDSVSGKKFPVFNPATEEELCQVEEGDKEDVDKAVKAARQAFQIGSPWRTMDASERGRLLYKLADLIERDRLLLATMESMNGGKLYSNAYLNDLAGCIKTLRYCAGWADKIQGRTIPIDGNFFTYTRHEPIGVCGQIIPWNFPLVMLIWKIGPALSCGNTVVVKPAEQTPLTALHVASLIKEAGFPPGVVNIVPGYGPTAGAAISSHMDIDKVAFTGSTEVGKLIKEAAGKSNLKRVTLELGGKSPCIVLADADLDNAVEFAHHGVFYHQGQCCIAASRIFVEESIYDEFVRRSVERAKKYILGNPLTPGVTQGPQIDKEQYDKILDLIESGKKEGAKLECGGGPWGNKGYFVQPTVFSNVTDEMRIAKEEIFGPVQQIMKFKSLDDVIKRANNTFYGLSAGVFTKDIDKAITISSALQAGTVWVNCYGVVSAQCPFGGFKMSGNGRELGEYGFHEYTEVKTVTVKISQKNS
PNC inhibitor: inhibitors of perinucleolar compartment assembly | PC3M PTB-GFP, PNC prevalence imaging, 16 h; active compounds read low | activity change (PNC), negative = inhibition, % at 10 µM | 140,000 tested, 3.1% active;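 active = readout at or below -70, meaning at least 70% loss of cells showing the perinucleolar compartment, a nuclear body marking cancer cells; inconclusive = readout between -30 and a set limit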;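 also: plate controls were DMSO wells for no effect and camptothecin positive control wells for full effect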
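Read-out is percentage of cells bearing a perinucleolar compartment, from automated 20x imaging of fixed, Hoechst-stained PC3M PTB-GFP cells. Cells were seeded 4 h, then exposed 16 h to compound (23 nl of library stock) in duplicate plates.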
KinaseGlo FLuc: counter-screen: inhibitors of Kinase-Glo firefly luciferase; AID 1379; Potency, µM (doses to about 38.3 µM), inactives show at the highest dose activity change, negative = inhibition, most hits filed as inhibitors; Q27757; Kinase-Glo luciferase, ATP luminescence, 8 min; 200,000 tested, 0.28% active; active = well fitted inhibition curve with a large enough effect; inconclusive = small, poorly fitted or top-dose-only effect; also: potency is read from the fitted curve at half-maximal effect; nearly all actives have a fitted effect of over 60% in size
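Compound is pinned into ATP-containing buffer (10 uM ATP, imidazole pH 7.2, 7 mM MgCl2). Kinase-Glo luciferase reagent is then added. Light output is recorded following an 8-min room-temperature incubation.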
Starred values were filed as active, the others as inactive; ? = inconclusive; nt = no result shown; [ ] = another dose, or the depositor's remark. Only some compounds are listed: those with a hit (about 10% of all), similar ones and a draw of the others. Unless noted, calls follow the shape of the dose curve; as a rule, active = well fitted inhibition curve with a large enough effect (not every such curve was filed as active); inconclusive = small, poorly fitted or top-dose-only effect, or another doubt; inactive = no such curve, though single readings can be large or run the other way. Unless noted, % is scaled to controls: 0 for no effect and ±100 for the full control effect.

SMILES	HPGD inh	Lamin A splicing	ALDH1A1 block	PNC inhibitor	KinaseGlo FLuc
CCOC(=O)CC(=O)CSc1ccc2nnc(-c3ccc(C)cc3)n2n1	12.6µM*	10.0%	-10.3%	-13.9	-5.8%
CNC(=S)N1CCN(C(c2ccccc2)c2ccccc2)CC1	nt	?	2µM*	nt	0.3%
CCc1ccc(C2CC(=O)N3CN(c4ccccc4)CSC3=C2C#N)cc1 (stereo not given)	7.94µM*	2.4%	10µM*	31.8	-3.9%
CCc1nc(OCc2ccccc2)c2sc3nc4c(cc3c2n1)COC(C)(C)C4	-24.8%	4.8%	0.794µM*	?	-3.2%
C=CCOCC/C=C1/c2ccccc2C(OC)C1C (stereo not given)	nt	nt	3.2%[13.5 µM]	nt	nt
COC(=O)C(C)Sc1nc2c(c(=O)[nH]c(=O)n2C)n1CCC(C)C (stereo not given)	-15.3%	0.3%	?	-0.4	0.5%
Cc1ccc(C(=O)NCC(=O)OCc2cc(=O)n3nc(C4CCCCC4)sc3n2)cc1	nt	1.2%[46 µM]	nt	nt	nt
O=C(OCc1ccco1)c1ccc(S(=O)(=O)N2CCCCC2)cc1	-16.3%	-6.5%	28.2µM*	21.5	2.1%
CCOC(=O)c1c(C)c(C(=O)NCC2CCCO2)c(C)n1CC (stereo not given)	22.4µM*	20.4%	?	?	-1.7%
Cc1ccc(NC(=O)c2ccnc(C(C)(C)C)c2)cc1	-22.3%	?	14.6%	-4.0	0.4%
CC(C)(C)OC(=O)N1CCC(c2c(C(=O)NCc3ccc4c(c3)OCO4)cnn2-c2ccccc2Cl)CC1	nt	-7.5%[46 µM]	nt	nt	nt
CC1CN(C(=O)c2ccc3c(c2)OCO3)CC(C)O1 (stereo not given)	25.1µM*	-2.5%	13.3%	?	-5.2%
COc1ccc(C)cc1NC(=O)C(Sc1nnc(-c2cccs2)o1)c1ccccc1 (stereo not given)	-24.7%	?	-6.1%	-2.0	7.3%
O=c1c(/C=N/O)c(Nc2ccccc2)nc2ccccn12	0.562µM*	4.8%	?	10.1	5.0%
CCOC(=O)C1=C(O)c2ccccc2C(=O)/C1=C\c1ccc(C)cc1	14.1µM*	?	7.94µM*	?	-4.8%
CNc1ccc(O)cc1	12.6µM*	nt	2.24µM*	nt	nt
CCc1ccccc1NC(=O)C1COc2ccccc2C1 (stereo not given)	nt	3.2%[46 µM]	nt	nt	nt
Cc1ccc(C(=O)Oc2ccc(-c3nccc(-c4ccccn4)n3)cc2)cc1	-16.7%	-9.1%	8.7%	?	-0.5%
Fc1ccccc1CN1CCCN(C(=S)Nc2cccc(Cl)c2)C1	nt	nt	?	nt	4.4%
Cc1nnc2n1NC(c1ccc(Cl)cc1)C(C(=O)N(C)C1CCCCC1)S2 (stereo not given)	-7.0%	4.7%	-9.7%	16.5	0.5%
O=C(Nc1nc2c(s1)CCCC2)c1cccs1	-25.5%	-17.1%	-4.7%	-0.7	?
c1ccc(-c2noc(-c3ccc4c(c3)OCO4)n2)cc1	nt	nt	7.6%	nt	10µM*
CCOC(=O)c1c(NC(=O)c2ccco2)sc2c1CCCC2	?	5.1%	?	-24.8	-0.4%
Cc1ccc(C)c(N2C(=O)CC(N3CCN(Cc4ccc5c(c4)OCO5)CC3)C2=O)c1 (stereo not given)	-13.4%	1.6%	?	55.3	0.9%
Cc1ccc(NCCC(=O)c2cccc([N+](=O)[O-])c2)cc1	-10.2%	-16.5%	0.316µM*	-11.3	2.2%
SMILES	HPGD inh	Lamin A splicing	ALDH1A1 block	PNC inhibitor	KinaseGlo FLuc
CC(=O)N1CCOc2cc(S(=O)(=O)NCc3ccccc3Cl)c(C)cc21	nt	-0.1%[46 µM]	nt	nt	nt
CCOC(=O)C1(CC2CCCCO2)CCN(Cc2cc3ccccc3[nH]2)CC1 (stereo not given)	nt	nt	1.26µM*	nt	-1.6%
Fc1ccccc1N=C1NN=C(c2ccccc2)CS1	nt	?	?	nt	-3.2%
Cc1ccc(C(=O)NCC(=O)OCC(=O)Nc2cc(C)c(C)cc2[N+](=O)[O-])cc1	-12.9%	9.5%	-9.2%	-18.7	1.0%
CC(C)(C)C(=O)[C@@H]1[C@@H]2C(=O)N(Cc3ccccc3)C(=O)[C@@H]2[C@H]2c3ccccc3C=CN12	-14.8%	?	?	?	-0.8%
COc1ccccc1OCC(=O)Nc1ccc(S(=O)(=O)Nc2cc(C)nc(C)n2)cc1	-11.1%	-5.7%	-0.7%	54.6	1.1%
Cn1c(O)c(N=N/C(=N/c2ccccn2)c2ccccn2)c2cc(Br)ccc21	22.4µM*	nt	14.1µM*	nt	-6.3%
CCOC(=O)c1c(NC=O)sc2c1CCC2	-6.0%	7.3%	-10.3%	-10.9	-4.1%
CC1CCCC(=C\c2ccccc2)/C1=N/O (stereo not given)	3.16µM*	-0.8%	-7.9%	2.0	-5.9%
O=C1C[C@@H](O)[C@@H](O)[C@H]2[C@@H]3C(=O)N(C[C@@H]4CCCO4)C(=O)[C@@H]3CC[C@H]12	nt	nt	-1.3%[13.5 µM]	nt	nt
COCCN1CC(O)=C(c2nc3ccccc3c(=O)[nH]2)C1=N	?	-3.1%	?	-100.0*	3.2%
CCN(CC)C(=O)CSc1nc2cc3c(cc2c(=O)n1CCCCCC(=O)NCCc1ccc(OC)c(OC)c1)OCO3	nt	-13.6%[46 µM]	nt	nt	nt
CCN=c1scc(-c2ccc(F)cc2)n1/N=C/c1ccccn1	nt	?	?	nt	2.2%
COC(=O)c1c(NC(=O)CN2CCC3(O)CCCCC3C2c2ccc(OC)cc2OC)sc(C)c1C (stereo not given)	20µM*	?	2.51µM*	57.7	-4.2%
CCC(CO)NC(=O)c1ccc(-c2nn(C)c(=O)c3ccccc23)cc1 (stereo not given)	31.6µM*	1.9%	11.8%	-11.6	2.6%
CC(/C=C\C=C\c1ccccc1)=N\NC(=O)c1cncc(Br)c1	nt	-27.7%[46 µM]	22.4µM*	nt	2.8%
CC(=O)c1ccc(N2CCN(C(=O)COc3ccc(F)cc3)CC2)c(F)c1	-10.7%	?	?	-4.4	0.4%
C=C1C(=O)OC2C[C@@]3(C)CCCC(C)C3=CC12 (stereo not given in full)	-9.4%	?	-11.1%	nt	-0.1%
O=C(O)c1[nH]c2ccc(Br)cc2c1CCN1C(=O)c2cccc([N+](=O)[O-])c2C1=O	nt	nt	31.6µM*	nt	nt
CCn1c2ccccc2c2cc(N)ccc21	?	1.1%	?	2.7	-7.0%
COc1cc(C(=O)Nc2ccc(OCc3cc(=O)n4cccc(C)c4n3)cc2)cc(OC)c1OC	nt	9.3%[46 µM]	nt	nt	nt
COc1ccc(CC(=O)NCc2ccc3c(c2)CCN3C(=O)c2cccc(C)c2)cc1	nt	-7.8%[46 µM]	nt	nt	nt
O=C(NC(=S)Nc1cccc(Cl)c1N1CCCCC1)c1cccs1	-4.5%	15.6%	-3.2%	-108.4*	2.5%
COc1ccc(NC(=O)CSc2nnc(-c3ccccc3C)n2N)cc1OC	nt	2.8%	1.6%	3.9	nt
